{"source": "PubChem BioAssay AID1445", "about": "(SRMLSC, 2008)", "target": "Aminopeptidase N (Plasmodium falciparum (isolate 3D7)) (UniProt O96935)", "sequence (O96935 whole entry, looked up)": "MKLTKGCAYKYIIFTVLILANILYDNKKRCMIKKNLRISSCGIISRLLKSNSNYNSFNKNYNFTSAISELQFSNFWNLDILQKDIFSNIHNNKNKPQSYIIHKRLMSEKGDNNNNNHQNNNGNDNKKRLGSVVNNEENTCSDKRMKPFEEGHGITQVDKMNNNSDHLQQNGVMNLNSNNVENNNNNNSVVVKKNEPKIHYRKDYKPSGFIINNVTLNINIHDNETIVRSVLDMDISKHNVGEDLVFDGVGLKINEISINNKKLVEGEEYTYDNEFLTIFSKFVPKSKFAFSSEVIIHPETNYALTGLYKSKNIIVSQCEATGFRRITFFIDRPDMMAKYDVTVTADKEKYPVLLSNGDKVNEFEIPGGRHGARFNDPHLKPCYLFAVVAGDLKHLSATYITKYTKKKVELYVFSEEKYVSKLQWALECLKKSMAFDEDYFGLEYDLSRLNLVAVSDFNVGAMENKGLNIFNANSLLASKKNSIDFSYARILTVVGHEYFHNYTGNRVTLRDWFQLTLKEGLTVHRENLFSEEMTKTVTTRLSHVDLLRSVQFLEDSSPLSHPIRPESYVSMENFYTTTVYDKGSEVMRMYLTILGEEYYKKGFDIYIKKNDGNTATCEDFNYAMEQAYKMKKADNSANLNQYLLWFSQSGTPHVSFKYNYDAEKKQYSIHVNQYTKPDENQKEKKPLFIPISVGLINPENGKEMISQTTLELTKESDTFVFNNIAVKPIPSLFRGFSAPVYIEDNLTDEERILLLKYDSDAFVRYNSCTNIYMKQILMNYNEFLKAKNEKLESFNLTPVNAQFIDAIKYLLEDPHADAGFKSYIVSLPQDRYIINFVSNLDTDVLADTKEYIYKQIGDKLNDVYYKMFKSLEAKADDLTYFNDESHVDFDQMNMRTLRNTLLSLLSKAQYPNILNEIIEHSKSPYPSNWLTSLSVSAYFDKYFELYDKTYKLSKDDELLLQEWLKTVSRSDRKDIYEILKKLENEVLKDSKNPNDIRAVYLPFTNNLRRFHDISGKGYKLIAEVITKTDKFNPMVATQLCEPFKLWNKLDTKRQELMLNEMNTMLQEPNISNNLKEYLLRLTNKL", "experiment": "malaria alanyl aminopeptidase activity blockers – biochemical, fluorogenic H-Leu-NHMec substrate, 1536-well (AID 1445);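 further: plate controls were DMSO full reaction for no effect and no enzyme background for full effect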", "settings": "recombinant M1AAP, H-Leu-NHMec fluorogenic kinetic assay", "key": {"[1]": {"settings": "at 30 µM, stronger effect = higher value unless noted"}}, "note": "Hit rate of the full screen: of about 220,000 compounds, about 910 (0.41%) were called active. For the sample, actives were picked, then their nearest neighbours and some compounds at random. Entries with a potency or affinity are not part of this list. Unmarked numbers belong to inactive results.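 How the source made its calls: active means primary inhibition above the hit cutoff, then over 50% inhibition at one or more dose response concentrations (cut at about 23% in these data, passing the limit was not always enough); inconclusive means conflicting primary data, or primary hits not chosen for dose response; inactive means low primary inhibition, or under 50% at every dose.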", "data": [{"compound": "COc1ccc(CN(C)C(=S)Nc2ccc(OC(F)F)cc2)cc1", "values": [{"measurement": "inhibition", "setting": "[1]", "result": -1.27, "unit": "%"}]}, {"compound": "O=C1CCCc2nc3nc4ccccc4n3cc21", "values": [{"measurement": "inhibition", "setting": "[1]", "result": -2.88, "unit": "%"}]}, {"compound": "CCOC(=O)CC(=O)CSc1nc2c(sc(=S)n2-c2ccccc2)c(=O)[nH]1", "values": [{"measurement": "inhibition", "setting": "[1]", "result": 21.4, "unit": "%"}]}, {"compound": "CCOC(=O)CSc1nc2c(sc(=S)n2-c2ccccc2)c(=O)[nH]1", "values": [{"measurement": "inhibition", "setting": "[1]", "result": 7.91, "unit": "%"}]}, {"compound": "CCOc1ccc(-n2c(=S)sc3c(=O)[nH]c(SCC(=O)NCc4ccco4)nc32)cc1", "values": [{"measurement": "inhibition", "setting": "at 30 µM, stronger effect = higher value", "result": "29.8% (active)"}, {"measurement": "inhibition", "setting": "at 100 µM (top of the series)", "result": 46.1, "unit": "%"}]}, {"compound": "CCOc1ccc(-n2c(=S)sc3c(=O)[nH]c(SCC(=O)NCC4CCCO4)nc32)cc1", "note": "(configuration not stated)", "values": [{"measurement": "inhibition", "setting": "[1]", "result": 18.3, "unit": "%"}]}, {"compound": "CCOC(=O)CSc1nc2c(sc(=S)n2-c2ccc(OCC)cc2)c(=O)[nH]1", "values": [{"measurement": "inhibition", "setting": "[1]", "result": 13.9, "unit": "%"}]}, {"compound": "CCN(CC)C(=O)CSc1nc2c(sc(=S)n2-c2ccccc2)c(=O)[nH]1", "values": [{"measurement": "inhibition", "setting": "[1]", "result": 5.01, "unit": "%"}]}, {"compound": "CCOc1ccc2c(c1)c1nnc(SCC(=O)N3CCC(C)CC3)nc1n2C", "values": [{"measurement": "inhibition", "setting": "[1]", "result": 7.57, "unit": "%"}]}, {"compound": "CC1CCN(C(=O)CSc2nc(N)cc(N)n2)CC1", "values": [{"measurement": "inhibition", "setting": "[1]", "result": -2.52, "unit": "%"}]}, {"compound": "CCOc1ccc(-n2c(=S)sc3c(=O)[nH]c(SCC(=O)NC(C)CC)nc32)cc1", "note": "(configuration not stated)", "values": [{"measurement": "inhibition", "setting": "[1]", "result": 11.5, "unit": "%"}]}, {"compound": "CCCc1ccc(OCC(=O)NNC(=O)c2cccnc2)cc1", "values": [{"measurement": "inhibition", "setting": "[1]", "result": -2.33, "unit": "%"}]}, {"compound": "Cc1cc(C(F)(F)F)nc(Nc2nc(C)c3ccccc3n2)n1", "values": [{"measurement": "inhibition", "setting": "[1]", "result": 10.9, "unit": "%"}]}, {"compound": "COc1cc2ccc(=O)oc2cc1OCC(O)C(C)(C)O", "note": "(configuration not stated)", "values": [{"measurement": "inhibition", "setting": "[1]", "result": 14.1, "unit": "%"}]}, {"compound": "COc1cccc(/C=N/Nc2nc3ccccc3n3cnnc23)c1", "values": [{"measurement": "inhibition", "setting": "[1]", "result": 0.89, "unit": "%"}]}, {"compound": "CCOC(=O)c1cc(-c2ccccc2)n(CCC(=O)N2CCN(c3ccc(OC)cc3)CC2)c1C", "values": [{"measurement": "inhibition", "setting": "[1]", "result": 5.67, "unit": "%"}]}, {"compound": "Cc1cc(C)n(/N=C/c2c[nH]c3ccccc23)c(=O)c1C#N", "values": [{"measurement": "inhibition", "setting": "[1]", "result": 5.27, "unit": "%"}]}, {"compound": "CCc1ccc(NC(=O)CSc2nc3ccsc3c(=O)n2CCCCCC(=O)O)cc1", "values": [{"measurement": "inhibition", "setting": "[1]", "result": -11.3, "unit": "%"}]}, {"compound": "COc1cc(NC(C)=O)ccc1-c1cc2ccccc2oc1=O", "values": [{"measurement": "inhibition", "setting": "[1]", "result": 4, "unit": "%"}]}, {"compound": "COc1ccc(NC(=O)C2CCC(=O)N2)cc1", "note": "(configuration not stated)", "values": [{"measurement": "inhibition", "setting": "[1]", "result": 3.48, "unit": "%"}]}, {"compound": "COc1ccc(C(C(=O)NC(C)(C)C)N(C(=O)CNC(=O)c2cccs2)c2ccc(C)cc2)cc1OC", "note": "(configuration not stated)", "values": [{"measurement": "inhibition", "setting": "[1]", "result": -2.96, "unit": "%"}]}, {"compound": "O=C(COC(=O)c1ccc(Cl)nc1)Nc1ccc(S(=O)(=O)N2CCCC2)cc1", "values": [{"measurement": "inhibition", "setting": "[1]", "result": 9.72, "unit": "%"}]}, {"compound": "Nc1ccc(C23CC4CC(CC(C4)C2)C3)cc1", "values": [{"measurement": "inhibition", "setting": "[1]", "result": 1.15, "unit": "%"}]}, {"compound": "CCOC(=O)c1cnc2c(-c3ccc(Cl)cc3)cnn2c1C", "values": [{"measurement": "inhibition", "setting": "[1]", "result": -12.2, "unit": "%"}]}, {"compound": "CC(=O)c1cnc2c(-c3ccc(Cl)cc3)cnn2c1C", "values": [{"measurement": "inhibition", "setting": "[1]", "result": -0.05, "unit": "%"}]}, {"compound": "CC(C)(C)C(=O)NC(=S)Nc1ccc(F)cc1", "values": [{"measurement": "inhibition", "setting": "[1]", "result": 4.15, "unit": "%"}]}, {"compound": "O=c1cc(-c2ccc(F)cc2F)[nH]c2ccccc12", "values": [{"measurement": "inhibition", "setting": "[1]", "result": -3.62, "unit": "%"}]}, {"compound": "O=c1cc(CN2CCN(S(=O)(=O)c3ccc4ccccc4c3)CC2)nc2sccn12", "values": [{"measurement": "inhibition", "setting": "[1]", "result": -6.82, "unit": "%"}]}, {"compound": "CC(C)NC(=O)CSc1nnc(COc2ccccc2Cl)o1", "values": [{"measurement": "inhibition", "setting": "[1]", "result": 8.56, "unit": "%"}]}, {"compound": "O=c1cc(CSc2nc3cc(Cl)ccc3o2)nc2sccn12", "values": [{"measurement": "inhibition", "setting": "[1]", "result": 4.21, "unit": "%"}]}, {"compound": "O=c1cc(CN2CCN(S(=O)(=O)c3ccccc3)CC2)nc2sccn12", "values": [{"measurement": "inhibition", "setting": "[1]", "result": -0.76, "unit": "%"}]}, {"compound": "O=c1cc(CSc2nnc(COc3ccccc3Cl)o2)nc2sccn12", "values": [{"measurement": "inhibition", "setting": "[1]", "result": "25.3% (active)"}]}, {"compound": "O=c1cc(CSc2ccc(S(=O)(=O)N3CCCCC3)cn2)nc2sccn12", "values": [{"measurement": "inhibition", "setting": "[1]", "result": "24.1% (active)"}]}, {"compound": "CN(C)CCCNS(=O)(=O)c1cc(Cl)c(Cl)cc1Cl", "values": [{"measurement": "inhibition", "setting": "[1]", "result": 0.71, "unit": "%"}]}, {"compound": "C#CCOC(=O)Nc1ccc(OCC(F)(F)F)nc1", "values": [{"measurement": "inhibition", "setting": "[1]", "result": -3.37, "unit": "%"}]}, {"compound": "O=C(O)Cc1cc(C(=O)Nc2ccc(Br)cc2)sc1-c1ccccc1", "values": [{"measurement": "inhibition", "setting": "[1]", "result": 8.41, "unit": "%"}]}, {"compound": "COc1ccc([N+](=O)[O-])cc1NC(=O)C(C)OC(=O)c1cccnc1", "note": "(configuration not stated)", "values": [{"measurement": "inhibition", "setting": "[1]", "result": -3.23, "unit": "%"}]}, {"compound": "CC(C)[C@H](NC(=O)c1ccc(Cl)c([N+](=O)[O-])c1)C(=O)NCc1ccc(F)cc1", "values": [{"measurement": "inhibition", "setting": "[1]", "result": 3.78, "unit": "%"}]}, {"compound": "Cc1cc(NC(=O)c2ccco2)ncc1NC(=O)CCc1ccccc1", "values": [{"measurement": "inhibition", "setting": "[1]", "result": "29.7% (active)"}]}, {"compound": "Cc1cc(NC(=O)c2ccccc2)ncc1NC(=O)c1ccco1", "values": [{"measurement": "inhibition", "setting": "[1]", "result": 5.34, "unit": "%"}]}, {"compound": "Cc1cc(NC(=O)c2ccco2)ncc1NC(=O)Cc1ccccc1", "values": [{"measurement": "inhibition", "setting": "[1]", "result": 0.67, "unit": "%"}]}, {"compound": "CC1CCCC(NC(=O)CCn2c(=S)oc3ccccc32)C1C", "note": "(configuration not stated)", "values": [{"measurement": "inhibition", "setting": "[1]", "result": 3.48, "unit": "%"}]}, {"compound": "Cc1ccc(-n2c(-c3nn(C)c(C)c3Cl)n[nH]c2=S)cc1", "values": [{"measurement": "inhibition", "setting": "[1]", "result": 1.9, "unit": "%"}]}, {"compound": "CCNC(=O)C1CC(=O)N(Cc2ccc3c(c2)OCO3)C(=Nc2ccc(F)cc2)S1", "note": "(configuration not stated)", "values": [{"measurement": "inhibition", "setting": "[1]", "result": "27% (active)"}]}, {"compound": "CCNC(=O)C1CC(=O)N(Cc2ccc3c(c2)OCO3)C(=Nc2ccc(OCC)cc2)S1", "note": "(configuration not stated)", "values": [{"measurement": "inhibition", "setting": "[1]", "result": -1.35, "unit": "%"}]}, {"compound": "CNC(=O)C1CC(=O)N(Cc2ccc3c(c2)OCO3)C(=Nc2ccc(F)cc2)S1", "note": "(configuration not stated)", "values": [{"measurement": "inhibition", "setting": "[1]", "result": -5.29, "unit": "%"}]}, {"compound": "COc1ccc(NC(=S)N2CCN(c3ncccn3)CC2)cc1", "values": [{"measurement": "inhibition", "setting": "[1]", "result": 4.34, "unit": "%"}]}, {"compound": "CC1=CC(c2ccccc2)n2nnnc2N1", "note": "(configuration not stated)", "values": [{"measurement": "inhibition", "setting": "[1]", "result": -5.78, "unit": "%"}]}, {"compound": "c1ccc2c(c1)nc(N1CCOCC1)c1nncn12", "values": [{"measurement": "inhibition", "setting": "[1]", "result": 4.1, "unit": "%"}]}, {"compound": "c1ccc(N2CCN(c3nc4ccccc4n4cnnc34)CC2)cc1", "values": [{"measurement": "inhibition", "setting": "[1]", "result": 14.5, "unit": "%"}]}, {"compound": "c1cnc(N2CCN(c3nc4ccccc4n4cnnc34)CC2)nc1", "values": [{"measurement": "inhibition", "setting": "[1]", "result": "24.4% (active)"}]}, {"compound": "Cc1cc(C)n(Cc2nc3ccccc3n2C)n1", "values": [{"measurement": "inhibition", "setting": "[1]", "result": -3.79, "unit": "%"}]}, {"compound": "CC(C)(C)[C@H]1C=C(C(=O)NC2CC2)O[C@@H](OCc2ccc(CO)cc2)C1", "values": [{"measurement": "inhibition", "setting": "[1]", "result": 1.09, "unit": "%"}]}, {"compound": "Cc1ccc(CNC(=O)c2ccc3c(=O)[nH]c4c(C(=O)NCC5CCCO5)sc(=S)n4c3c2)cc1", "note": "(configuration not stated)", "values": [{"measurement": "inhibition", "setting": "[1]", "result": 23, "unit": "%"}]}, {"compound": "CCCCCNC(=O)c1ccc2c(=O)n(CC3CCCO3)c(=S)[nH]c2c1", "note": "(configuration not stated)", "values": [{"measurement": "inhibition", "setting": "[1]", "result": 5.58, "unit": "%"}]}, {"compound": "CC(=O)NNC(=O)c1sc(=S)n(C)c1C", "values": [{"measurement": "inhibition", "setting": "[1]", "result": 0.62, "unit": "%"}]}, {"compound": "CCCCCNC(=O)c1ccc2c(=O)n(CC3CCCO3)c(=O)[nH]c2c1", "note": "(configuration not stated)", "values": [{"measurement": "inhibition", "setting": "[1]", "result": 4.6, "unit": "%"}]}, {"compound": "O=C(NC1CCCCC1)c1sc(=S)n2c1[nH]c(=O)c1ccccc12", "values": [{"measurement": "inhibition", "setting": "[1]", "result": 0.76, "unit": "%"}]}, {"compound": "NC(=O)c1sc(=S)n2c1[nH]c(=O)c1sccc12", "values": [{"measurement": "inhibition", "setting": "[1]", "result": 17.2, "unit": "%"}]}, {"compound": "O=C(NCC1CCCO1)c1sc(=S)n2c1[nH]c(=O)c1ccc(C(=O)N3CCCCC3)cc12", "note": "(configuration not stated)", "values": [{"measurement": "inhibition", "setting": "[1]", "result": 20.2, "unit": "%"}]}, {"compound": "O=C(NCc1ccccc1)c1sc(=S)n2c1[nH]c(=O)c1ccccc12", "values": [{"measurement": "inhibition", "setting": "[1]", "result": 18.5, "unit": "%"}]}]}
